The results in this text go back to ChEMBL document CHEMBL1961873, “Compounds: GSK PKIS; Assays: Nanosyn kinase panel” (2012).

Where “and” joins values, the source holds several entries; their conditions need not be identical. Identical values can stand only once.

Assay [1] deals with Calcium/calmodulin-dependent protein kinase type II subunit alpha (Homo sapiens) (UniProt Q9UQM7). The settings on record: at 1 µM.
In assay [2] the target is Calcium/calmodulin-dependent protein kinase type II subunit delta (Homo sapiens) (UniProt Q13557). The settings on record: at 0.1 µM.
Sequence of Calcium/calmodulin-dependent protein kinase type II subunit delta (Homo sapiens) (Q13557 whole entry): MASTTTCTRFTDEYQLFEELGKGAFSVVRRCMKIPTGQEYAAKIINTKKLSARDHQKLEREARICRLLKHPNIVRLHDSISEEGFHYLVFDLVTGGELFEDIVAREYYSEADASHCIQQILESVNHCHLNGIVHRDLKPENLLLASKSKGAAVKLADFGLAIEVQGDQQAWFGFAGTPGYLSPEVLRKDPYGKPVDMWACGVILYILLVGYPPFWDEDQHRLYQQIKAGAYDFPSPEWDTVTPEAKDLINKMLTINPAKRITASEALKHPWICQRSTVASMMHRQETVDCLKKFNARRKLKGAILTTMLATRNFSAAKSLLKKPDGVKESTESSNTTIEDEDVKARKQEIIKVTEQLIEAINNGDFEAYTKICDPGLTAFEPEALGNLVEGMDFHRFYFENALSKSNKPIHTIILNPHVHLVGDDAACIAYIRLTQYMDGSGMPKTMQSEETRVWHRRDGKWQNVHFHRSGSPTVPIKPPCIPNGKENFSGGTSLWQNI
The target is the same in assay [3]. The note with it: at 1 µM.
For assay [4], the target named is T1, Calcium/calmodulin-dependent protein kinase type IV (Homo sapiens) (UniProt Q16566).
T1 sequence (whole entry): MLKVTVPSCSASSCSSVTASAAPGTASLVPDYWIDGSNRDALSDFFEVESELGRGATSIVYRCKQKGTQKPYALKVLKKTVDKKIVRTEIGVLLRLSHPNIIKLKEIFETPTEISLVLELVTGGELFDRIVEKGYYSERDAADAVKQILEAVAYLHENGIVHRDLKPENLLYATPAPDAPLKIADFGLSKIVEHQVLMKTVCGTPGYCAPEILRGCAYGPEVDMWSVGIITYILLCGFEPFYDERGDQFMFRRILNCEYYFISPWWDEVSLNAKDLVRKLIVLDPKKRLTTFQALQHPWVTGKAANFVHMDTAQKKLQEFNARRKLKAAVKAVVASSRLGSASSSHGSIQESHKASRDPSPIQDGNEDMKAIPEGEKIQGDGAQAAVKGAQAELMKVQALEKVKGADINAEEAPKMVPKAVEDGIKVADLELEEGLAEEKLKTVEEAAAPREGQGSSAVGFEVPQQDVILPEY
The settings on record: at 0.1 µM.

Assay [5] deals with T1, Calcium/calmodulin-dependent protein kinase type IV (Homo sapiens). The settings on record: at 1 µM.
Assay [6] has as its target T2, Serine/threonine-protein kinase Chk1 (Homo sapiens) (UniProt O14757).
T2 sequence (whole entry): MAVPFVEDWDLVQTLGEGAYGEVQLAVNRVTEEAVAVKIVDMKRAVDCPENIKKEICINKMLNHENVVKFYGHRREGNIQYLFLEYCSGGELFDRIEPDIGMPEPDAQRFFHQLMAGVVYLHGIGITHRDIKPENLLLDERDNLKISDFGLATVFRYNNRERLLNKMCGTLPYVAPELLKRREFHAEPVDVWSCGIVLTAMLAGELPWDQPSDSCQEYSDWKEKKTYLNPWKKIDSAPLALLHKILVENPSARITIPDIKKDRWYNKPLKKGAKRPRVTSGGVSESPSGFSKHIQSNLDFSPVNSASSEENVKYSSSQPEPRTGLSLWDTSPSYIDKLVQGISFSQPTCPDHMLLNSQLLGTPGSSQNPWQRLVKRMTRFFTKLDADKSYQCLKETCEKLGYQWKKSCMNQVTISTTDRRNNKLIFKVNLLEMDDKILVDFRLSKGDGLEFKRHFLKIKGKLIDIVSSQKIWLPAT
The note with it: at 0.1 µM.

Assay [7] has as its target T2, Serine/threonine-protein kinase Chk1 (Homo sapiens). The settings on record: at 1 µM.
In assay [8] the target is Serine/threonine-protein kinase Chk2 (Homo sapiens) (UniProt O96017). The settings on record: at 0.1 µM.
For assay [9] the target is unchanged. The note with it: at 1 µM.
The target of assay [10] is Death-associated protein kinase 1 (Homo sapiens) (UniProt P53355). The settings on record: at 0.1 µM.
Sequence of Death-associated protein kinase 1 (Homo sapiens) (P53355 whole entry, looked up): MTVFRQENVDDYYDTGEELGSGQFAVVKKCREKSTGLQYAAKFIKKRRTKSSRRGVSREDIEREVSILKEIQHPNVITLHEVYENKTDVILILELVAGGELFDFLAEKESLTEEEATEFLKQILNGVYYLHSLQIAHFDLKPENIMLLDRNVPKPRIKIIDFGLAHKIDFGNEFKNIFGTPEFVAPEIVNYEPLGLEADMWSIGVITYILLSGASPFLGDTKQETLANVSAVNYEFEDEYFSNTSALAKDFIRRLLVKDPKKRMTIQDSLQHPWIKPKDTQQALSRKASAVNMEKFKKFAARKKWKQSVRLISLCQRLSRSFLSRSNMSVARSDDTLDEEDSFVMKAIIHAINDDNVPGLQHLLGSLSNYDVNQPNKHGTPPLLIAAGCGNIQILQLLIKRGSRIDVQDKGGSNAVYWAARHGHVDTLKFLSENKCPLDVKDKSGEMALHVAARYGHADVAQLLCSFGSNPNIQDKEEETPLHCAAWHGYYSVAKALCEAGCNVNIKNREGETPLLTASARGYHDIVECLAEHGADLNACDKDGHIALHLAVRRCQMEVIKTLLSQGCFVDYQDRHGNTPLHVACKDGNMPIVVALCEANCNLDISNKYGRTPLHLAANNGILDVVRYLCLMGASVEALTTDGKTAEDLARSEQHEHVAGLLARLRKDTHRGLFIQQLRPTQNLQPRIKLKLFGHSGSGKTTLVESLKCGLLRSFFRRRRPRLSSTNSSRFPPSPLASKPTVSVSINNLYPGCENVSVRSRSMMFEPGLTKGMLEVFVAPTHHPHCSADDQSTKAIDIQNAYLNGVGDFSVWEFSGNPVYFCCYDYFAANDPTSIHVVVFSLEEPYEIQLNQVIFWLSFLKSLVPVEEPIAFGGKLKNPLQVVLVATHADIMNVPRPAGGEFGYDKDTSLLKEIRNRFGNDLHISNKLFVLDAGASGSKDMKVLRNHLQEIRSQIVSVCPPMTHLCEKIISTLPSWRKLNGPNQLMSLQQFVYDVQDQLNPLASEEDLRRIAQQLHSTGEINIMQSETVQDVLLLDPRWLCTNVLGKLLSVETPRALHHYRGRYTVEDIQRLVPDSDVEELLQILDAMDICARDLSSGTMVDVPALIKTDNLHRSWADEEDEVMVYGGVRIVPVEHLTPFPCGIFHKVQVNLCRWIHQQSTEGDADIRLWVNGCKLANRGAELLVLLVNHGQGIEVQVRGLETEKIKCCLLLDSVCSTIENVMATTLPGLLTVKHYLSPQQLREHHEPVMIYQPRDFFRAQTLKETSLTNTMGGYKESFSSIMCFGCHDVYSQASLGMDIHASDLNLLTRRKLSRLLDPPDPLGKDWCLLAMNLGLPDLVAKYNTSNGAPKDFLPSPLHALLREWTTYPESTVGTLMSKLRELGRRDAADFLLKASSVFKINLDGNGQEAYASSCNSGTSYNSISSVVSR
Assay [11] has the same target. The settings on record: at 1 µM.
For assay [12], the target named is T3, Serine/threonine-protein kinase DCLK2 (Homo sapiens) (UniProt Q8N568).
T3 sequence (whole entry): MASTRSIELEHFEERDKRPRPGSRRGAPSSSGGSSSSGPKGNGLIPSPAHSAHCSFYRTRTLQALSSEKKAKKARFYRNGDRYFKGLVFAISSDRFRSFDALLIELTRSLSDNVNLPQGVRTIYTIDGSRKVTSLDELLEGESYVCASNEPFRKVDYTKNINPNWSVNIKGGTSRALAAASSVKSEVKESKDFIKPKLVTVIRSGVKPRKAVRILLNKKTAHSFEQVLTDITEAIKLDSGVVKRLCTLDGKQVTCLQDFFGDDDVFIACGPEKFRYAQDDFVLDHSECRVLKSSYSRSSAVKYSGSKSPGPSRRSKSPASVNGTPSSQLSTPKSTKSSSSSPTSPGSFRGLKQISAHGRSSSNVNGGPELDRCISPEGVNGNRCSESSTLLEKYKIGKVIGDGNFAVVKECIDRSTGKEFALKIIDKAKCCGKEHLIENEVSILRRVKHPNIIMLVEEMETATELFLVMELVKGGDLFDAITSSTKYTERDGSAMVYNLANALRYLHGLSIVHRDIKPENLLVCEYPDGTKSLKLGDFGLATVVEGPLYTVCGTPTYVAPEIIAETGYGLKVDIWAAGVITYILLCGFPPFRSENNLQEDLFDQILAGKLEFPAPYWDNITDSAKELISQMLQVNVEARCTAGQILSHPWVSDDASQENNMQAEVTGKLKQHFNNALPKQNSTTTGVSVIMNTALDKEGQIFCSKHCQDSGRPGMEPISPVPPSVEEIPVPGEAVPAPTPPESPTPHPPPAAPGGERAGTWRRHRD
The note with it: at 0.1 µM.

Assay [13] addresses T3, Serine/threonine-protein kinase DCLK2 (Homo sapiens). The settings on record: at 1 µM.
Assay [14] addresses MAP kinase-activated protein kinase 2 (Homo sapiens) (UniProt P49137). The settings on record: at 0.1 µM.
For assay [15] the target is unchanged. The note with it: at 1 µM.
Assay [16] concerns the target MAP kinase-activated protein kinase 3 (Homo sapiens) (UniProt Q16644). The settings on record: at 0.1 µM.
Assay [17] has the same target. The settings on record: at 1 µM.
Assay [18] concerns the target Serine/threonine-protein kinase MARK1 (Homo sapiens) (UniProt Q9P0L2). The settings on record: at 0.1 µM.
Assay [19] shares this target. The note with it: at 1 µM.
For assay [20], the target named is MAP/microtubule affinity-regulating kinase 3 (Homo sapiens) (UniProt P27448). The settings on record: at 0.1 µM.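 Further: mean percent inhibition of MARK3 kinase activity, measured within the GSK PKIS screening panel.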
Sequence of MAP/microtubule affinity-regulating kinase 3 (Homo sapiens) (P27448 whole entry, looked up): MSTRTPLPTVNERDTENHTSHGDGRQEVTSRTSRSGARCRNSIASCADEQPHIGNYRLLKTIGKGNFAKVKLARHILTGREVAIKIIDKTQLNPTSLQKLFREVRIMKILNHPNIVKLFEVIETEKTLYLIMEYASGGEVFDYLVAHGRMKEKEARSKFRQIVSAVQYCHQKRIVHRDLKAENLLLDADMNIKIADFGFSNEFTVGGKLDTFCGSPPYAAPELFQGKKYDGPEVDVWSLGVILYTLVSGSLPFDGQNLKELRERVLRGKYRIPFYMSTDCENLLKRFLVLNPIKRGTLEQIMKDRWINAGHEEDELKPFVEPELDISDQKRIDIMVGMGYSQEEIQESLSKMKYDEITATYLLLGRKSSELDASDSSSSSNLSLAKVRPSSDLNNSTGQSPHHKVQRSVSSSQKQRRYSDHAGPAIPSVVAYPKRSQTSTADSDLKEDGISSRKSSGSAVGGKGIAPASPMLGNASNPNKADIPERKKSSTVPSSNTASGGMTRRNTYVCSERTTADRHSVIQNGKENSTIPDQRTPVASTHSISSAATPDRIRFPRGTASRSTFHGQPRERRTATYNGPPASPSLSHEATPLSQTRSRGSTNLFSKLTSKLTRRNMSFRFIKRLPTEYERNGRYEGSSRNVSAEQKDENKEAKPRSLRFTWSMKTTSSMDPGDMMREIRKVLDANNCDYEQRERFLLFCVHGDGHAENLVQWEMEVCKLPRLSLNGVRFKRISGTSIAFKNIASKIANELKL

Sequence of MAP kinase-activated protein kinase 2 (Homo sapiens) (P49137 whole entry, looked up): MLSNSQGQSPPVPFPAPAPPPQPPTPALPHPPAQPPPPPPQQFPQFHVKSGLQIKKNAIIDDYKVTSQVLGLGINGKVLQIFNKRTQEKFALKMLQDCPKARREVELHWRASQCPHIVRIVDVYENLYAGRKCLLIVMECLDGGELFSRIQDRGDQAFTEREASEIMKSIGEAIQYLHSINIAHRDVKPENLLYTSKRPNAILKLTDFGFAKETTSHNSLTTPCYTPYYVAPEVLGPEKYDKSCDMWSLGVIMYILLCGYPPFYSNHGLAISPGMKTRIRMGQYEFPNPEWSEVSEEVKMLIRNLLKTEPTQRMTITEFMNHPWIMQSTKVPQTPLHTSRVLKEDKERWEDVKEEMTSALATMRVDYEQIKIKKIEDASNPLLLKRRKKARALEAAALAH
Sequence of Serine/threonine-protein kinase MARK1 (Homo sapiens) (Q9P0L2 whole entry, looked up): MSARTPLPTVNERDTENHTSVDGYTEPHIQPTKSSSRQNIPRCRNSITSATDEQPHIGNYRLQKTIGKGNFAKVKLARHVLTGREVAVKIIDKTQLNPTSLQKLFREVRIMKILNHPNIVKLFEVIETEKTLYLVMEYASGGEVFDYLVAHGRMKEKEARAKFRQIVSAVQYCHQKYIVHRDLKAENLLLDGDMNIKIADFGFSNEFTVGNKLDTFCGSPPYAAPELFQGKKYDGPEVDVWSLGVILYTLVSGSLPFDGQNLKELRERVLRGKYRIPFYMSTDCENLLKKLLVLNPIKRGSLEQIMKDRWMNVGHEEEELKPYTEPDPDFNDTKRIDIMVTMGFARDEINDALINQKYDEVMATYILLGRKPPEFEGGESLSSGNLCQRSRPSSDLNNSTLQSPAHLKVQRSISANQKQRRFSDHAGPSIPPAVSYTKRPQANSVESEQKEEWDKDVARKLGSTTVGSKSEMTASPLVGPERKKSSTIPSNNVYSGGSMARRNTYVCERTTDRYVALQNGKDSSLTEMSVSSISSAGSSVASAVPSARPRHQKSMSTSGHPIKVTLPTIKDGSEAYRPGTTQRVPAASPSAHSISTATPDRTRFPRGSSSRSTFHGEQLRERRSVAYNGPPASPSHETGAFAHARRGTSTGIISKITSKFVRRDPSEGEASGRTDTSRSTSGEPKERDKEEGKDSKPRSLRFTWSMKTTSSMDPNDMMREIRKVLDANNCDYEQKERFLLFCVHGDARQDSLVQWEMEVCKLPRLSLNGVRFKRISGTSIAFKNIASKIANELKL
Sequence of Calcium/calmodulin-dependent protein kinase type II subunit alpha (Homo sapiens) (Q9UQM7 whole entry): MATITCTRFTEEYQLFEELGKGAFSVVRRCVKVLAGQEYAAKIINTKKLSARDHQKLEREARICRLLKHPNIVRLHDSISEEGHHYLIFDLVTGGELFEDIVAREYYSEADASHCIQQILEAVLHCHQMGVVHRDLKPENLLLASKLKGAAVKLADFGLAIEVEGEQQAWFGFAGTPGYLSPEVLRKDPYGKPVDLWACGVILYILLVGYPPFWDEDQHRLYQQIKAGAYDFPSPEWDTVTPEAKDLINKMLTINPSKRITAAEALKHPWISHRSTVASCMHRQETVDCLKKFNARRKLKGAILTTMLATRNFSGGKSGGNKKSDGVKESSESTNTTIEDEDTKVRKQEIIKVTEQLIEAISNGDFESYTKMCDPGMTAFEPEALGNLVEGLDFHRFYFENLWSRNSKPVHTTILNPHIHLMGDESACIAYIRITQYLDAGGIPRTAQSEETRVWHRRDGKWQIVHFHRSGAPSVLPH
Sequence of MAP kinase-activated protein kinase 3 (Homo sapiens) (Q16644 whole entry, looked up): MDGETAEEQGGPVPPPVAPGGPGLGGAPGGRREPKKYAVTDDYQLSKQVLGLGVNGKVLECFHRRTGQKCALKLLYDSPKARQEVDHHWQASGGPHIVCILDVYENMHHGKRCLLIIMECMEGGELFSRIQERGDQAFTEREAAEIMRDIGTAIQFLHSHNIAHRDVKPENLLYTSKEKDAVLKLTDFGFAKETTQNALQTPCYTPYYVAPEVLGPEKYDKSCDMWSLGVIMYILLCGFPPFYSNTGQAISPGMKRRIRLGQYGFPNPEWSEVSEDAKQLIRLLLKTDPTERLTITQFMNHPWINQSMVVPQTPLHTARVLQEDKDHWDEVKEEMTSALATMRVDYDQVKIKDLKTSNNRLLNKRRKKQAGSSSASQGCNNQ

As for `CN1CCC(n2cnc(-c3ccc(F)cc3)c2-c2ccnc(NCCO)n2)CC1`, the inhibition was 3.86% in assay [1]; 1.32% in [2]; 3.99% in assay [3]; -3.49% in assay [4]; -5.99% in [5]; 1.6% in assay [6]. Also, the inhibition in [7] is 6.89%; in assay [8] it was 4.1%; in assay [9], 5.51%; in assay [10], 4.37%; in [11], 5.18%; in assay [12] it was 1.63%. Moreover, the inhibition in assay [13] worked out at 0.48%; in assay [14], 2.06%; in [15], 2.43%; in [16] it was 27.6%; in assay [17] it was 37.2%; in assay [18], 3.31%. Besides, the inhibition in assay [19] stood at 7.7%; in assay [20], 4.03%.

Turning to `CNC(=O)c1ncccc1Nc1nc(Nc2cc3c(cc2OC)CCCN3C(=O)CN(C)C)nc2[nH]ccc12`, the inhibition was found to be 5.55% in assay [1]; 4.46% in assay [2]; 8.21% in [3]; 0.87% in assay [4]; 5.93% in [5]; 3.13% in [6]. For the same molecule, the inhibition in assay [7] was 4.54%; in assay [8] it was 3.89%; in [9] it was 11.9%; in [10] it was 4.3%; in assay [11], 7.57%; in assay [12], 1.66%. Further, the inhibition turned out to be 3.04% in assay [13]; 2.23% in assay [14]; 1.51% in [15]; 3.6% in [16]; 2.72% in assay [17]; 4.87% in [18]. In addition, the inhibition in assay [19] amounted to 6.32%; in [20] it was 5.9%.

Turning to `Nc1nccc(-c2c(-c3ccc(F)cc3)ncn2C2CCNCC2)n1`, the inhibition in [1] was -5.1% and -1.06%; in assay [2], -3.9% and -0.18%; in [3], 1.49% and 0.43%; in [4] it was 0% and 0.8%; in assay [5], -2.13% and 0%; in assay [6], -2.55% and 0.68%. The inhibition in assay [7] was -3.32% and -2.24%; in assay [8], -2.81% and -0.53%; in assay [9] it was -2.65% and -0.65%; in assay [10], -2.18% and -0.72%; in assay [11], -3.07% and -0.77%; in assay [12] it was 1.18% and 0.52%. In addition, the inhibition was -2.79% and 3.76% in [13]; -1.56% and -0.23% in [14]; -1.96% and -0.84% in assay [15]; 27.6% and 29.5% in assay [16]; 34.1% and 34.6% in assay [17]; -0.83% and 1.71% in assay [18]. The inhibition was -0.5% and 1.51% in [19]; -0.05% and -0.2% in assay [20].

Take `CCS(=O)(=O)c1ccc(OC)c(Nc2ncc(-c3cccc(C(C)=O)c3)o2)c1`: the inhibition in assay [1] was 1.16%; in assay [2], 1.73%; in assay [3] it was 3.23%; in assay [4], -3%; in [5], -5.43%; in assay [6] it was -0.75%. The inhibition was -1.38% in assay [7]; 1.62% in assay [8]; 3.67% in assay [9]; 2.47% in [10]; 3.26% in assay [11]; -0.25% in [12]. Also, the inhibition in assay [13] was -0.78%; in assay [14] it was 2.19%; in [15] it was 1.71%; in assay [16], 3%; in assay [17], 3.61%; in [18], 1.61%. For the same molecule, the inhibition in [19] is 3.04%; in [20], 0.57%.

Consider `CNC(=O)c1cncc(/C=C/c2ccccc2C)c1`, for which the inhibition is 3.24% in [1]; 2.3% in assay [2]; 3.14% in assay [3]; -1.31% in assay [4]; -2.38% in [5]; 5.89% in assay [6]. The inhibition in [7] is 5.73%; in assay [8], 2.11%; in assay [9], 3.83%; in [10] it was 6.54%; in assay [11], 7.67%; in assay [12], 0.83%. For the same molecule, the inhibition in assay [13] came out at 0.28%; in [14], 1.99%; in [15] it was 2.51%; in assay [16], 3.43%; in [17] it was 3.22%; in assay [18], 2.55%. In addition, the inhibition in assay [19] turned out to be 7.06%; in assay [20] it was 3.94%.

For `Cc1ccc(-c2cc3c(NC(=O)C4CC4)ncnc3o2)cc1`, the inhibition in assay [1] was 4.25%; in [2], 3.37%; in assay [3] it was 3.7%; in assay [4], -0.74%; in [5] it was 30.3%; in [6], -0.37%. Further, the inhibition in assay [7] is 3.47%; in assay [8], 2.56%; in [9], 5.07%; in assay [10], 3.63%; in assay [11] it was 4.66%; in [12], 1.46%. For the same molecule, the inhibition in assay [13] stood at 0.28%; in [14] it was 1.78%; in assay [15], 1.3%; in assay [16] it was 2.67%; in assay [17], 2.29%; in assay [18], 5.62%. In addition, the inhibition was 5.21% in assay [19] and 3.78% in [20].
